Compound activity from PubChem BioAssay.
The list is not random: actives were taken first. Their share in the collection is about 12%.
L3MBTL1 inh – L3MBTL1 (human) inhibition; 230,000 compounds, 0.66% hits; AID 485360; AlphaScreen L3MBTL1–H3K9me1 peptide binding; Potency, µM (titrated, usually from 57.1 µM), without a hit: at the top dose activity, negative = inhibition, hits mostly inhibitors; further: on the % scale 0 is the no-effect control and ±100 the full control effect; nearly all actives have a fitted effect of over 60% in size
Target sequence (Q9Y468 whole entry, looked up): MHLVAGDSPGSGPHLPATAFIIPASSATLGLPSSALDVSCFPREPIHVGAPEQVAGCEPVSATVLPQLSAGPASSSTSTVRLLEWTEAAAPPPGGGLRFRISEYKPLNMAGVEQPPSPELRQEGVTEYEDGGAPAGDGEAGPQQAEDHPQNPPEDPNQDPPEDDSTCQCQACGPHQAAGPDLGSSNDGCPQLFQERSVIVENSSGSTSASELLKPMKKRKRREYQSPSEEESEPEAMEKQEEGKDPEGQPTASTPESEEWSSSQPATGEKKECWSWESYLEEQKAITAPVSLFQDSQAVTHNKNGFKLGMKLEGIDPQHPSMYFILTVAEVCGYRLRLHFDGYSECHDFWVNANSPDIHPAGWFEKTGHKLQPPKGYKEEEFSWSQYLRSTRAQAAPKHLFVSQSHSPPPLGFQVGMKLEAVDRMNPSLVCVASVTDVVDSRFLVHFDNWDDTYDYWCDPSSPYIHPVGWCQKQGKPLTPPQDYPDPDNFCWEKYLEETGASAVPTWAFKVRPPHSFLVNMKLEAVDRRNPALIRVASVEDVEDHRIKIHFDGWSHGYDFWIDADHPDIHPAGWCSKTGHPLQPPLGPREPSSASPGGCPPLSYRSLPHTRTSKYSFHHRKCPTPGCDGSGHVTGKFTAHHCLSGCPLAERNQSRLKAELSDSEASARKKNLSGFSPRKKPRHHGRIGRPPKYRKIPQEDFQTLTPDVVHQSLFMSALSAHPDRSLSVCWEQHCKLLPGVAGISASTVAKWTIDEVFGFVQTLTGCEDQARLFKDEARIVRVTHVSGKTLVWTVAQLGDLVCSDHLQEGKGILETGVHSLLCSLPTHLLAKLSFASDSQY
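Read-out is AlphaScreen signal from streptavidin donor and nickel chelate acceptor beads (10 ug/mL final each) bridging L3MBTL1 (50 nM) and biotinylated K9-monomethylated H3(1-15) peptide (75 nM), after 30 min compound exposure at room temperature.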
Sfp inh – Sfp phosphopantetheinyl transferase inhibition. AID 1490. Biochemical Sfp PPTase activity, qHTS. Potency, µM, inactives show largest response in the series, negative = inhibition, hits mostly inhibitors. 310,000 compounds, 3.5% hits. Q9F4F7;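 further: the enzyme is Sfp with the accession as filed and its product quenches rhodamine fluorescence; 0% = enzyme reaction without inhibitor and -100% = no enzyme wells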
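Compounds were incubated with enzyme (final 15 nM) for 15 min at room temperature before substrate addition started the reaction. Fluorescence at 525 nm excitation, 598 nm emission was recorded immediately and after 30 minutes.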
HP1b chromo inh – HP1-beta chromodomain-methylated histone interaction inhibition. AID 540317. AlphaScreen HP1-beta / biotin-H3K9me3 peptide binding. 390,000 compounds, 0.56% hits. P83916. Potency, µM (series often up to 114 µM), for inactives: at the top dose activity change, negative = inhibition, usual class: inhibitors; further: nearly all actives have a fitted effect of over 70% in size
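HP1-beta protein (50 nM final) preincubated 30 min at room temperature with biotinylated H3(1-18)K9me3 peptide (50 nM) in PBS pH 7.4, 0.01% Tween-20, then compound added for 30 min. AlphaScreen streptavidin donor/nickel chelate acceptor beads (10 ug/mL final), 30 min dark, luminescence read.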
G9a block – blocks human histone lysine methyltransferase G9a; Q96KQ7; G9a H3K9 monomethylation, AlphaScreen, 2 h; Potency, µM (top dose mostly 102 µM), for the others: at the highest dose activity, negative = inhibition, hits mostly inhibitors; 350,000 compounds, 8.8% hits; AID 504332; further: on the % scale 0 is the no-effect control and ±100 the full control effect; nearly all actives have a fitted effect of over 75% in size
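Readings reflect AlphaScreen signal from monomethyl-H3K9 antibody detection. HMT at 20 nM; substrate b-H3K9 500 nM; cofactor SAM 20 uM; 2 h RT reaction; compounds tested as titrations in qHTS with 15 min preincubation.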
BAZ2B inh – BAZ2B (human) inhibition. AlphaScreen BAZ2B-H3K14Ac peptide displacement. 360,000 compounds, 4.4% hits. Potency, µM (series often up to 114 µM), for inactives: top-dose activity change, negative = inhibition, usual class: inhibitors; further: on the % scale 0 is the no-effect control and ±100 the full control effect; nearly all actives have a fitted effect of over 60% in size
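Multi-concentration screen (max 110 uM) measuring displacement of acetylated histone H3 peptide from BAZ2B by AlphaScreen, using 50 nM protein, 50 nM peptide and 10 ug/mL streptavidin donor plus Ni-chelate acceptor beads.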
JMJD2A Tudor – inhibitors of human JMJD2A Tudor domain; Potency, µM (highest dose often 114 µM), inactives show top-dose activity change, negative = inhibition, hits mostly inhibitors; O75164; 390,000 compounds, 4.4% hits; AlphaScreen JMJD2A-Tudor / H3K4me3 peptide binding; further: on the % scale 0 is the no-effect control and ±100 the full control effect; nearly all actives have a fitted effect of over 50% in size
The depositor's hits bear a star; ? = inconclusive; / = no result shown; [ ] = dose if it differs, or a comment. The call rests on the fitted dose curve; in most records, active means well fitted curve in the direction sought with a large enough effect; inconclusive means small, poorly fitted or top-dose-only effect, or another doubt; inactive means no such curve, though single readings can be large; an effect the other way counts as inactive or inconclusive. Potency means the concentration at half of the fitted maximal effect.

SMILES	L3MBTL1 inh	Sfp inh	HP1b chromo inh	G9a block	BAZ2B inh	JMJD2A Tudor
CCn1c(-c2ccc(N(C)C)cc2)nc2ccccc21	-8%	9%	11%	79µM*	50µM*	-31%
CCOC(=O)CSc1nc2ccccc2c(=O)n1-c1cccc(C)c1	/	/	33%	-1%[59 µM]	3%	-7%
CCCCn1c2ccc(F)cc2c2nnc(NN)nc21	-5%	-1%	19%	50µM*	-24%	-34%
CCOC(=O)N1CCC(n2c(SCC(=O)N3CCCC3)nc3ccccc3c2=O)CC1	11%	8%	25%	14%	-3%	-2%
COc1ccc(C)cc1NC(=O)CSc1nnc(-c2ccco2)n1N	-2%	8%	15%	7%[12.7 µM]	7%	-8%[57.1 µM]
CN(C)c1ccc(C(C(=O)NCC2CCCO2)N(C(=O)c2snc(C(N)=O)c2N)c2ccc3c(c2)OCO3)cc1 (stereo unspecified)	/	-10%	-7%[57 µM]	40µM*	?	?
CC1(C)OC(=O)C(=Cc2ccc(-c3ccc(S(N)(=O)=O)cc3)o2)C(=O)O1	?	56µM*	-14%	35µM*	-19%	-8%
O=C(NCCc1ccccn1)C1CCN(S(=O)(=O)c2ccc3ccccc3c2)CC1	5%	20%	19%	/	-9%	-3%
COc1ccc(NC(=O)c2ccc(CN3CCN(c4ccccc4)CC3)cc2)cc1OC	-8%	-8%	13%	-29%[59 µM]	-2%	-20%
c1ccc(CNc2ncncc2-c2ccoc2)cc1	/	-7%	/	4%[0.501 µM]	/	/
COc1ccc(CNC(=O)Cn2ccc3cc(S(=O)(=O)N4CCCCC4)ccc32)c(OC)c1	/	/	10%	-35%[59 µM]	-37%	-21%
COc1cccc(NC(=O)CN(C)C(=O)c2cc(-c3ccc(C)o3)nc3ccccc23)c1	3%	/	1%	?	-32%	?
O=C1CCCCCN1Sc1ccccc1	0%	25µM*	54%	10µM*	1%	-7%
COc1cccc(C(=O)N2c3nc(-c4ccco4)nn3C3(CCCCC3)[C@@H]3CCCC[C@@H]32)c1	/	/	22%	18µM*	?	-24%
CCOc1ccccc1CN(CCc1ccc2c(c1)OCO2)Cc1cc(OC)c(OC)cc1OC	/	/	?	0.71µM*	45µM*	5.6µM*
COc1ccc(CCN(C)CC(=O)Nc2cc(C)nc3ccccc23)cc1OC	/	79µM*	22µM*	4.5µM*	22µM*	0.79µM*
CC1(C)SC2C(C(=O)O)N=C(Cc3ccccc3)N2C1C(=O)O (stereo unspecified)	/	/	71%	/	/	?
COc1ccc2nc(N3CCN(C(=O)c4ccc5ncsc5c4)CC3)sc2c1	-2%	/	21%	-6%[0.501 µM]	-4%	-9%
Cc1nn(CC(=O)NCc2cccc(F)c2)c(=O)c2cccn12	/	2%	?	/	-13%	56µM*
Cc1cnc(C(=O)OC(C)C(=O)Nc2ccc3c(c2)OCCO3)cn1 (stereo unspecified)	/	3%	21%	/	-12%	-12%
C=CCc1ccc(OCCCCNC2CCCC2)c(OC)c1	-1%	-5%	?	13µM*	56µM*	?
COc1ccc2cc(C(=O)Nc3ccc(S(N)(=O)=O)cc3)sc(=O)c2c1OC	6%	-11%	12%	-4%[59 µM]	-20%	-17%[11.4 µM]
CCCCC/C=C\C/C=C\CCCCCCCC(=O)NC(C)C(=O)O (stereo unspecified)	/	11%	/	/	/	/
COc1ccc(C2=NN(CN3C(=O)C(=O)c4ccccc43)C(c3ccc(OC)cc3)C2)cc1 (stereo unspecified)	-7%	-4%	9%	45µM*	?	?
O=C1C(=O)N(C2CCNCC2)CCN1Cc1ccccc1	/	/	0%	?	1%	-16%
CSc1ccc(CNC(=O)CCn2ccc3cc(S(=O)(=O)N4CCC(C)CC4)ccc32)cc1	/	/	24%	-8%[59 µM]	-23%	-5%
CN(NC(=O)CN1C(=O)c2ccccc2C1=O)C1=NS(=O)(=O)c2ccccc21	-1%	6%	27%	79µM*	-12%	-10%
CCOc1ccc(-n2c(C)c(C(C)=O)c3cc(OCC(N)=O)ccc32)cc1	-22%	-29%	39%	2%	?	-11%
